# Tests used:
# Conditions in all cases: concentration: 1 μM, replicates: in singlicate; n = 1
# TRPM6 = test system: TRPM6
# TSSK1B = test system: TSSK1B
# TSSK3 = test system: TSSK3
# TTK = test system: TTK
# TXK = test system: TXK
# [1] = test system: TYK2(JH1domain-catalytic)
# [2] = test system: TYK2(JH2domain-pseudokinase)
# TYRO3 = test system: TYRO3
# ULK1 = test system: ULK1
# ULK2 = test system: ULK2
# ULK3 = test system: ULK3
# VEGFR2 = test system: T1, VEGFR2
# T1 construct: gene KDR
# VPS34 = test system: T2, VPS34
# T2 construct: gene PIK3C3
# VRK2 = test system: VRK2
# WEE1 = test system: WEE1
# WEE2 = test system: WEE2
# WNK1 = test system: WNK1
# WNK2 = test system: WNK2
# WNK3 = test system: WNK3
# WNK4 = test system: WNK4
# 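Note: KINOMEscan kinase panel screen.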
Compound,%Inh (TRPM6) [%],%Inh (TSSK1B) [%],%Inh (TSSK3) [%],%Inh (TTK) [%],%Inh (TXK) [%],%Inh [1] [%],%Inh [2] [%],%Inh (TYRO3) [%],%Inh (ULK1) [%],%Inh (ULK2) [%],%Inh (ULK3) [%],%Inh (VEGFR2) [%],%Inh (VPS34) [%],%Inh (VRK2) [%],%Inh (WEE1) [%],%Inh (WEE2) [%],%Inh (WNK1) [%],%Inh (WNK2) [%],%Inh (WNK3) [%],%Inh (WNK4) [%]
Cc1cc(Nc2nc(-c3cccc(C)n3)nc3ccccc23)ccn1 [GW872411],0,0,0,0,0,0,1,0,4,0,0,0,0,40,1,2,0,0,0,0
Nc1n[nH]c2ncc(-c3ccccc3)cc12 [SB-517081],21,16,4,33,0,45,92.7,0,3,0,14,16,0,11,17,2,12,0,27,35
COC(=O)c1c(-c2ccccc2)c2cc(C)ccc2c(=O)n1Cc1ccccc1,0,0,0,5,0,0,0,0,0,0,0,0,0,0,0,6,0,0,0,0
Cc1cccc(-c2nc(Nc3ccc4c(cnn4C)c3)c3ccccc3n2)n1 [GW876731],0,3,0,0,10,20,39,5,8,13,0,0,56,15,0,0,18,7,21,0
Nc1ncnc2c1ncn2-c1ccc(Cl)cc1 [AH2635],44,0,16,0,5,25,39,0,0,0,2,0,0,15,0,11,0,0,34,32
Cc1nnc(-c2ccc(C)c(-c3ccc(C(=O)O)cc3)c2)o1 [GW608005],1,10,0,12,0,15,8,0,8,0,0,3,0,0,0,0,30,0,15,0
CCC(=O)c1c(-c2ccccc2)c2cc(Cl)ccc2c(=O)n1Cc1cc(S(C)(=O)=O)n(CC(N)=O)n1,0,0,0,8,0,0,0,0,0,0,8,0,0,0,4,0,0,0,0,0
COc1cc2ncn(-c3cc(OCc4ccc(S(C)(=O)=O)cc4)c(C(N)=O)s3)c2cc1OC [GW869979],0,0,22,0,0,17,11,19,6,6,22,20,33,2,0,0,0,58,0,51
O=c1cc(N2CCOCC2)nc2n(Cc3ccc(F)c(Cl)c3)ccn12 [GSK2297099],36,0,9,0,0,0,15,0,16,0,8,4,95.2,0,2,3,8,4,5,6
Cc1cccc(-c2cc(-c3c[nH]nc3-c3ccccn3)ccn2)c1 [GW679395],0,24,0,23,0,9,27,0,0,0,5,0,0,26,13,1,11,22,36,38
CCS(=O)c1ccc(-c2coc3ccc(-c4nnc(C)o4)cc23)cc1 (stereo not shown),0,0,0,14,0,21,11,0,0,4,0,10,15,2,7,0,0,3,0,11
O=C(Nc1ccc2c(c1)OCO2)NC1CCN(c2ccnc(NCc3ccc(F)cc3)n2)CC1 [GSK1379859],47,0,12,0,0,0,0,0,12,0,0,0,7,0,12,0,0,0,0,13
CCS(=O)(=O)c1ccc(OC)c(Nc2ncc(-c3ccc(F)cc3)o2)c1.Cl [GW591947],4,10,13,0,0,1,0,4,0,0,0,0,21,0,12,0,2,4,21,0
Cn1c(=O)c(F)c(Nc2ccc(I)cc2F)c2c(=O)n(OC[C@H](O)CO)cnc21,0,0,0,15,23,0,0,2,0,0,13,0,0,0,29,4,0,0,0,11
Cc1ccc(Oc2ccc(Nc3ncnc4cc[nH]c34)cc2C)cn1,0,5,0,31,6,22,15,3,11,0,22,15,20,0,0,0,0,0,10,0
Nc1nc(N)c2nc(-c3ccccc3)[nH]c2n1 [SKF-12778],11,0,5,4,25,43,74,0,16,9,30,0,0,5,8,0,9,9,11,17
Cc1ccc(-c2ccc3c(ccc4sc5c(c43)NC[C@@H](C)N=C5N(C)C)n2)cn1,0,0,0,0,0,0,0,0,0,0,0,0,0,0,0,0,0,0,0,0
Cl.c1ccc(Cn2cnc3cc(Nc4ncnc5ccccc45)ccc32)cc1 [GW272142],0,12,10,0,0,13,21,0,7,0,5,0,0,0,4,12,2,21,35,44
OCCCNc1nccc(-c2c(-c3cccc(C(F)(F)F)c3)nn3cc(C(F)(F)F)ccc23)n1 [GW630813],0,0,6,0,0,14,13,0,0,0,0,3,0,18,0,0,0,0,33,85
Cc1nc(N(C)[C@H]2CN(C(=O)CC#N)CC[C@H]2C)c2cc[nH]c2n1,0,0,0,19,8,15,0,18,0,8,0,0,0,0,0,13,0,0,0,0

# — PMC5540273 (PLoS ONE, 2017)
